Our source for the Potency and outcome values is PubChem BioAssay (Tox21).

Values joined by “and” are separate entries in the source; they are usually repeats but may differ in a detail not shown here. Equal entries are not always repeated. Results filed as inconclusive are left out. Active and inactive are the calls of the source. Unless noted, calls come from the whole dose curve; as a rule, active = well fitted curve in the direction sought with a large enough effect in the repeat runs; inconclusive = weak or mixed curves; inactive = no such curve, though single readings can be large; an effect the other way counts as inactive or inconclusive.

Assay [1] is described as follows: qHTS assay for small molecules that induce genotoxicity in human embryonic kidney cells expressing luciferase-tagged ATAD5 (AID 651632). Note: nearly all actives have a fitted effect of over 15% in size. In a few lines:
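Increased luciferase signal from ATAD5-tagged reporter cells indicates DNA-damage-driven ATAD5 induction. HEK293T cells are treated for 16 hr at 37C before detection with Amplite.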

Assay [2] can be described thus: qHTS assay for small molecule agonists of the p53 signaling pathway - cell viability (AID 651633; calls by dose curve; note: nearly all actives have a fitted effect of over 30% in size; note: potency is the fitted concentration of half-maximal effect). In a few lines: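 Viability counter-read: CellTiter-Glo luminescence (30 min, room temperature) in the same p53RE-bla plates. These plates had been exposed to compounds for 16 h at 37 C.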
The nature of assay [3]: qHTS assay for small molecules that induce genotoxicity in human embryonic kidney cells expressing luciferase-tagged ATAD5 - cell viability (AID 651634; calls by dose curve; note: nearly all actives have a fitted effect of over 25% in size; note: potency is the fitted concentration of half-maximal effect). In a few lines: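 Cytotoxicity counterscreen in HEK293T cells bearing an ATAD5-luciferase reporter: live-cell protease activity measured by CellTiter-Fluor fluorescence after 15.5 hr compound exposure.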
A short description of assay [4]: qHTS assay for small molecule disruptors of the mitochondrial membrane potential - cell viability (AID 720634; calls by dose curve; note: nearly all actives have a fitted effect of over 20% in size; note: potency is the fitted concentration of half-maximal effect). In a few lines:
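After overnight attachment at 37 C, HepG2 cells received compound or DMSO vehicle for 1 hr. Viability is then taken from ATP-driven luminescence following a 30 min room-temperature CellTiter-Glo step.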

Assay [5] can be described thus: qHTS assay for small molecule disruptors of the mitochondrial membrane potential (AID 720635). Note: potency is the fitted concentration of half-maximal effect. In a few lines:
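Mitochondrial membrane potential tracked with Mito-MPS dye, red aggregates (ex 540/em 590 nm) against green monomers (ex 490/em 535 nm). Compound treatment 1 hr at 37C, dye 30 min in HepG2.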

Assay [6] can be described thus: qHTS assay to test for compound auto fluorescence at 590 nm (red) in HepG2 cells (AID 720674). In a few lines: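 1 hr compound incubation on HepG2 cells, 37 C, 5% CO2; plate read ex 540 nm / em 590 nm; intensities reported as Rose Bengal sodium equivalents.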
Assay [7] can be described thus: qHTS assay to test for compound auto fluorescence at 535 nm (green) in HepG2 cells (AID 720675).
Assay [8] in a line: qHTS assay to test for compound auto fluorescence at 460 nm (blue) in HEK293 cells (AID 720678). In a few lines:
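Intrinsic compound fluorescence is recorded in live HEK293 cultures after overnight incubation at 37C, 5% CO2, using excitation 405 nm and emission 460 nm. Values are referenced to triamterene.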

The nature of assay [9]: qHTS assay to test for compound auto fluorescence at 590 nm (red) in HEK293 cells (AID 720679). In a few lines: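 Red autofluorescence, HEK293 cells: 2,000 cells/well; attach 4-5 hr 37C; add 23 nL cpd or DMSO; incubate o/n 37C 5% CO2; read Ex540/Em590; Rose Bengal sodium reference.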
A short description of assay [10]: qHTS assay to test for compound auto fluorescence at 535 nm (green) in HEK293 cells (AID 720680).
Assay [11] is described as follows: qHTS assay to test for compound auto fluorescence at 460 nm (blue) in HEK293 cell free culture (AID 720681). In a few lines:
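Blue fluorescence (Ex 405/Em 460 nm, triamterene-equivalent) was read immediately after pin transfer of compound or DMSO into medium (DMEM, 10% FBS) without cells.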

A short description of assay [12]: qHTS assay to test for compound auto fluorescence at 535 nm (green) in HEK293 cell free culture (AID 720682). In a few lines: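 Fluorescein serves as the green reference fluorophore; each compound's intrinsic emission at 535 nm (excitation 485 nm) is reported as an equivalent amount of that dye, measured in serum-containing DMEM without cells.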
Assay [13] in a line: qHTS assay to test for compound auto fluorescence at 590 nm (red) in HEK293 cell free culture (AID 720683). In a few lines:
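Red-channel autofluorescence of compounds in culture medium (DMEM, 10% FBS), no cells, measured at 540/590 nm. Rose Bengal sodium is the reference fluorophore for equivalence.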

The nature of assay [14]: qHTS assay to test for compound auto fluorescence at 590 nm (red) in HepG2 cell free culture (AID 720684). In a few lines: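 Plate contents were MEM with 10% FBS plus test compound or DMSO, no cells. Fluorescence was recorded with 540 nm excitation and 590 nm emission.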
Assay [15] is described as follows: qHTS assay to test for compound auto fluorescence at 460 nm (blue) in HepG2 cell free culture (AID 720685). In a few lines: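 Compound (23 nL) or DMSO pinned into cell-free MEM with 10% FBS; blue fluorescence read at 405/460 nm excitation/emission, expressed as auto-fluorescence equivalency to triamterene.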
The nature of assay [16]: qHTS assay to test for compound auto fluorescence at 535 nm (green) in HepG2 cell free culture (AID 720686).
Assay [17] is described as follows: qHTS assay to test for compound auto fluorescence at 460 nm (blue) in HepG2 cells (AID 720687). In a few lines: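 Blue-channel autofluorescence (Ex/Em 405/460 nm, triamterene-equivalent) was measured after 1 hr compound exposure at 37 C, 5% CO2. Cells were HepG2, plated overnight at 37 C in MEM plus 10% FBS.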
Assay [18] in a line: qHTS assay for small molecule agonists of the p53 signaling pathway (AID 651631; calls by dose curve; note: potency is the fitted concentration of half-maximal effect; nearly all actives have a fitted effect of over 15% in size). In a few lines:
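Read-out is beta-lactamase FRET fluorescence measured 2 h after substrate addition at room temperature, in HCT-116 cells with a p53 response element-driven reporter exposed to compounds for 16 h at 37 °C.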

Assay [19] has as its target Glucocorticoid receptor (Homo sapiens) (UniProt P04150). Kind of assay: qHTS assay to identify small molecule agonists of the glucocorticoid receptor (GR) signaling pathway (AID 720691; active = well fitted activation curve with a large enough effect in the signal ratio in the repeat runs, not every such curve was filed as active; the % refers to the signal ratio; note: potency is the fitted concentration of half-maximal effect). In a few lines: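 Agonist mode in a HeLa line carrying a GRE-controlled beta-lactamase reporter. Compounds act for 18 h at 37 C before a 2 h room-temperature FRET substrate step and fluorescence reading.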

The target is the same in assay [20]. The assay can be described thus: qHTS assay to identify small molecule antagonists of the glucocorticoid receptor (GR) signaling pathway (AID 720692; active = well fitted inhibition curve with a large enough effect in the signal ratio in the repeat runs, not every such curve was filed as active; the % refers to the signal ratio; note: potency is the fitted concentration of half-maximal effect). In a few lines: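 Cells plated, rested 4 h at 37 C/5% CO2; compounds in DMSO pin-transferred; dexamethasone added to 5 nM final; 18 h at 37 C; B/G FRET substrate added, 2 h room temperature; fluorescence measured.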

Glucocorticoid receptor (Homo sapiens), sequence (P04150 whole entry, looked up): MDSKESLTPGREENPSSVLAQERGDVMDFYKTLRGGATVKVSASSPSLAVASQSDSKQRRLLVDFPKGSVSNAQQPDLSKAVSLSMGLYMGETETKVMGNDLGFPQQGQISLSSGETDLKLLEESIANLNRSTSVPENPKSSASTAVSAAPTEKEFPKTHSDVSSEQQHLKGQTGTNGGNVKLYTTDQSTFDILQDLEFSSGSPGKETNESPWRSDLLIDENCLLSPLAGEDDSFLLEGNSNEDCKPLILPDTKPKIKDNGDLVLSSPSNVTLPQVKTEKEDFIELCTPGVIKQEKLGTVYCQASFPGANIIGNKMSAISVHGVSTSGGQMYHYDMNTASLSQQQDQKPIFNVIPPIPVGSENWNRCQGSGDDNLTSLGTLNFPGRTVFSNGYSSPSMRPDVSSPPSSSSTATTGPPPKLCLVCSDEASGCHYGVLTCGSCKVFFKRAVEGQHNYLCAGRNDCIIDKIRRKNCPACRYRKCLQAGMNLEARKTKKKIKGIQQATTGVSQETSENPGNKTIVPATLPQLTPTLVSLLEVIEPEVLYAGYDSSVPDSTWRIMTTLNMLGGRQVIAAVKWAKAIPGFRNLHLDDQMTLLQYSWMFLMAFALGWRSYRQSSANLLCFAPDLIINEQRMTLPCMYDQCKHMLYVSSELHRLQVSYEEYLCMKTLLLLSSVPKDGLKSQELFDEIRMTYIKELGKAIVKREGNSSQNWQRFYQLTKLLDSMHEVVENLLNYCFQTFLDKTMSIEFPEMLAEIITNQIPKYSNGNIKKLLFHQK

In the case of `c1ccc2c(c1)OCC(C1=NCCN1)O2` (centres undefined), the Potency entry in assay [1], in assay [2], in assay [3], in assay [4], in [8] and in [11] was “inactive” each time. Also, the Potency entry in [15] and in [17] was “inactive” each time. In addition, in assay [5], the Potency is 27.8 µM (active). For the same molecule, the outcome in assay [6], in [7], in [9], in assay [10], in assay [12] and in assay [13] was inactive. Besides, the call in assay [14] and in [16] was inactive.
With `CCC(C)c1cc([N+](=O)[O-])cc([N+](=O)[O-])c1OC(=O)C=C(C)C` (centres undefined), the Potency is 12.2 µM (active) in assay [18] and 19.5 µM (active) in assay [20]. The Potency result in [1], in [8], in [11], in assay [15], in assay [17] and in [19] was “inactive” each time. Moreover, the call in [6], in assay [7], in assay [9], in [10], in [12] and in assay [13] was inactive. Also, the molecule was called inactive in [14] and in assay [16].
With `CCOC(=O)C1(c2ccccc2)CCN(CCC(C#N)(c2ccccc2)c2ccccc2)CC1`, the Potency in assay [18] is 3.76 µM (active) and 26.6 µM (active); in assay [5], 13.3 µM (active) and 26.6 µM (active); in assay [19], 60 µM (active). Besides, the Potency result in assay [1], in [3], in [8], in assay [11], in assay [15] and in assay [17] was “inactive” each time. Moreover, the call in assay [6], in [7], in assay [9], in assay [10], in [12] and in assay [13] was inactive. Further, the molecule was classed as inactive in assay [14] and in assay [16].
With `Clc1ccc(C(Cl)(Cl)Cl)c(Cl)c1`, the Potency result in assay [1], in [2], in assay [3], in assay [4], in assay [8] and in [11] was “inactive” each time. For the same molecule, the Potency result in assay [15] and in [17] was “inactive” throughout. The Potency in [5] was 61.6 µM (active). In addition, the molecule was called inactive in assay [6], in assay [7], in [9], in assay [10], in assay [12] and in [13]. Moreover, the result in assay [14] and in assay [16] was inactive.
Regarding `COC12CC[C@@]3(C[C@@H]1C(C)(O)C(C)(C)C)[C@H]1Cc4ccc(O)c5c4[C@@]3(CCN1CC1CC1)[C@H]2O5` (some centres undefined), the Potency entry in assay [1], in [8], in [11], in [15] and in [17] was “inactive” throughout. Besides, the Potency in [2] was 54.1 µM (active); in [3] it was 60.7 µM (active); in [4], 54.1 µM (active); in assay [5] it was 19.2 µM (active). For the same molecule, the outcome in [6], in assay [7], in [9], in assay [10], in [12] and in assay [13] was inactive. Besides, the outcome in assay [14] and in [16] was inactive.
`CCC[CH2][Sn]([CH2]CCC)([CH2]CCC)[O]C(=O)c1ccccc1`: the Potency result in assay [1], in [8], in assay [11], in [15] and in assay [17] was “inactive” throughout. Besides, the Potency in [2] was 0.611 µM (active); in assay [3], 1.22 µM (active); in [4], 2.17 µM (active); in assay [5], 0.077 µM (active). The molecule was classed as inactive in [6], in assay [7], in assay [9], in assay [10], in [12] and in assay [13]. The result in assay [14] and in [16] was inactive.
`CS(=O)(=O)c1ccc(C(=O)C2C(=O)CCCC2=O)c([N+](=O)[O-])c1`: the Potency result in [1], in assay [2], in assay [3], in [4], in assay [8] and in assay [11] was “inactive” in each case. Moreover, the Potency result in [15], in assay [17] and in assay [19] was “inactive” in each case. Besides, the Potency in assay [5] was 6.98 µM (active). Moreover, the result in assay [6], in assay [7], in assay [9], in assay [10], in assay [12] and in assay [13] was inactive. For the same molecule, the outcome in assay [14] and in assay [16] was inactive.
